TTR transcr act: TTR transcription activators in neuroblastoma reporter cells, primary screen, cell-based, luminescence, SH-SY5Y, TTR promoter Gaussia luciferase; 92,000 tested, 1.3% active; activation, % at 16.7 µM; AID 1117267, 2014; 100% = recombinant luciferase protein wells;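 active = activation above the mean of all tested compounds plus 3 SD, cut at about 9.5% in these data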;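 also: cells exposed to compounds for one day before reading; 0% = median of all test compound wells on the plate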
HuH7 TTR inh: TTR promoter reporter inhibitors in hepatoma cells, counter-screen for TTR transcription activator project, cell-based, luminescence, HuH7 hepatoma. shares compounds with TTR transcr act. inhibition, % at 16.7 µM. HuH7 TTR promoter-Gaussia luciferase reporter. 1,100 tested, 4% active;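 active = average inhibition above the solvent-only control wells' mean plus 3 SD, cut at about 15% in these data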;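 also: 0% = cells with DMSO only and 100% = cells with inhibitor control FD; inhibitors lower well luminescence so higher value means more inhibition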
TTR up confirm: TTR transcription activators, retest, confirmation, cell-based, luminescence, SH-SY5Y, triplicate. shares compounds with TTR transcr act. SHSY5Y TTR promoter Gaussia luciferase; 100% = purified Lucia enzyme wells, no cells. activation, % at 16.7 µM. 1,100 tested, under 10 active;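 active = mean activation above a set limit taken from the earlier primary screen, cut at about 11% in these data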;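 also: 0% = DMSO-treated cells and 100% = recombinant Lucia luciferase without cells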
* hit, by the source's call. This is one part of a sample in which hits are shown more often than they occur.

SMILES	TTR transcr act	others
Cc1cc(C)c(C(=O)N2CCCC(C(=O)c3cc(F)ccc3F)C2)o1 (stereo not given)	3
CSc1ccccc1NC(=O)COC(=O)CCC(=O)c1ccc(F)cc1	-1
O=[N+]([O-])c1ccc(F)c(CN2CCN(c3ncc(Cc4ccccc4)cn3)CC2)c1	-3
O=C(NCCCNC(=O)c1cnccn1)c1ccc(Cl)cc1	4
CCCN1Cc2cccc(C(=O)NC(CC(=O)OCC)c3ccc(OCC)c(OC)c3)c2C1=O (stereo not given)	-2
CCN(C(=O)COC(=O)CCS(=O)(=O)c1ccc(C)cc1)C1CCS(=O)(=O)C1 (stereo not given)	-2
Cc1ccc(-n2c(=O)c3c4c(sc3n3c(=S)[nH]nc23)CCC4)cc1	15*	HuH7 TTR inh=-8;TTR up confirm=2
CCOC(=O)Cc1csc(Nc2ccc(Cl)cc2)n1	-1
CC(=O)Nc1sc(C)c(C)c1C(=O)OC1CCOC1=O (stereo not given)	2
COC(=O)C1CN(C(=O)OC(C)(C)C)C2=C1C(=O)CC(C)(C(=O)OC(C)(C)C)C2 (stereo not given)	3
CCOC(=O)c1c(C)oc2ccc(O)c(CN3CCCCC3)c12	23*	HuH7 TTR inh=-7;TTR up confirm=0
CCCC/C=C1/[C@@H](C(C)C)N(Cc2ccc3c(c2)OCO3)C2=N[C@H](c3ccccc3)CC(=O)N21	4
C[C@@H]1CN([C@@H](C)CO)C(=O)CCCn2cc(nn2)CO[C@H]1CN(C)C(=O)C1CC1	1
CCNC(=O)C[C@@H]1C=C[C@@H](NS(=O)(=O)c2ccc(F)cc2)[C@@H](CO)O1	1
COc1ccc(CC(=O)NNC(=O)c2c(-c3ccccc3Cl)noc2C)cc1OC	4
CCCC1CCC2(CCCN2CCOC(=S)Nc2ccccc2OC)CC1 (stereo not given)	-1
C#CCOCCOCCOCCNc1nc(N2CCOCC2)nc(N2CCN(C(=O)[C@H](CCCCN)n3cc([C@@H](N)CO)nn3)CC2)n1	2
O=C(NCCc1c[nH]c2ccccc12)OCc1cn(Cc2c(F)cccc2F)nn1	0
Cc1cc(-c2nnc(CCC(=O)NC(C)c3ccc(F)cc3)o2)no1 (stereo not given)	1
O=C(Nc1nc2ncccn2c1-c1ccc(C(F)(F)F)cc1)c1ccccc1	1
COc1ccc(NC(=O)C(F)(OC)C(F)(F)F)c(OC)c1 (stereo not given)	14*	HuH7 TTR inh=-8;TTR up confirm=1
CCOC(=O)C1(C)CCCCN1C(=O)c1cccs1 (stereo not given)	2
O=C(O)CCn1[nH]c(=O)ccc1=O	27*	HuH7 TTR inh=-9;TTR up confirm=1
CCCCN(C)C1CCN(C(=S)Nc2cccc(SC)c2)CC1	-2
Nc1[nH]c(C(=O)c2ccccc2)c(-c2ccc(Cl)cc2Cl)c1C(=O)c1cccs1	0
SMILES	TTR transcr act	others
COc1c(C(C)(C)C)cc(S(=O)(=O)N2c3ccccc3C[C@H]2C)cc1C(C)(C)C	2
O=C(CSC(=S)N1CCCC1)c1ccccc1	0
O=c1ccc(=O)n(-c2ccccc2)[nH]1	1
COc1ccc2c3c1OC1CC(O)C=CC31CCN(C)C2 (stereo not given)	12*	HuH7 TTR inh=-10;TTR up confirm=0
O=C(Nn1c(-c2ccccc2)nc2ccccc2c1=O)c1ccco1	1
Nc1c(C(=O)N2CCN(c3ccccc3)CC2)nnn1Cc1ccc(Cl)cc1	-1
CCCCn1nnnc1SCC(=O)N1CCOCC1	-2
CC(=O)c1cc(C(C)=O)c(C)nc1C	9.9*	HuH7 TTR inh=-7;TTR up confirm=13*
CC(C)N(c1ccccc1)c1ccc(NC(=O)COC(=O)CCN2C(=O)c3cccc([N+](=O)[O-])c3C2=O)cc1	6
C=CCOC(=O)C1C(=O)CC(C)(O)C(C(=O)OCC=C)C1c1ccc(N(C)C)cc1 (stereo not given)	25*	HuH7 TTR inh=-10;TTR up confirm=0
O=C(CN(C(=O)OCC1c2ccccc2-c2ccccc21)[C@@H](Cc1ccccc1)C(=O)O)OCc1ccc(C(=O)NCc2ccccc2)cc1	12*	HuH7 TTR inh=-21;TTR up confirm=2
CCCC[C@H]1C2CC(OC(=O)Nc3ccccc3OC)C(C2)[C@H]2CCCCN21 (stereo not given in full)	1
O=C(CSc1ncnc2nc[nH]c12)c1ccc2ccccc2c1	-4
CCOc1ccc(-n2c(C)nc(O)c2N=Nc2ccccc2)cc1	-1
CC(C)(C)C(=O)NC1CCCCN(Cc2ccc(Cl)cc2)C1=O (stereo not given)	-1
COC(=O)c1cnc(NNS(=O)(=O)c2ccc(Cl)cc2)nc1C(F)(F)F	11*	HuH7 TTR inh=-14;TTR up confirm=-1
Cc1ccc(CSCCNC(=O)CN2C(=O)c3ccccc3S2(=O)=O)cc1	9.9*	HuH7 TTR inh=-8;TTR up confirm=-1
COC(=O)c1cnc(NNC(=O)c2ccc([N+](=O)[O-])cc2)nc1C(F)(F)F	4
COc1ccccc1C(=O)C1CCCN(C(=O)c2ccc3c(c2)OCCO3)C1 (stereo not given)	1
CC1(C(=O)NS(=O)(=O)c2ccc(F)cc2F)CCN1C(=O)C/C=C/c1ccccc1 (stereo not given)	0
CCOC(=O)[C@@]12CCCC=C1N(CCc1ccc(Cl)cc1)C(=O)[C@H]2CC(=O)N1CCSCC1	0
S=C(Nc1ccccc1)OCCN1CCCC12CCC(c1ccccc1)CC2 (stereo not given)	1
CCOC(=O)Cc1csc(SCC(=O)Nc2cc(Cl)ccc2Oc2ccccc2)n1	9.7*	HuH7 TTR inh=1;TTR up confirm=-1
O=C(CSc1ncccc1C(=O)O)c1cccc(C(F)(F)F)c1	-1
COC(=O)CN1C(=O)N(c2ccccc2)C(N(O)C(=O)Nc2ccccc2)C1(C)C (stereo not given)	2
SMILES	TTR transcr act	others
Cc1nn(CC(C)C)c(Cl)c1C(=O)N(C)CC(=O)Nc1c(Cl)cccc1Cl	-1
O=C(COC(=O)CCSc1ccccc1)Nc1ccc(F)cc1Cl	0
Cc1ccc(C(C)C)c(O)c1	4
COc1ccc(C2c3ccccc3NC3C2C(=O)N(Cc2ccc(OC)cc2OC)[C@H]3Cc2ccccc2)cc1 (stereo not given in full)	0
COC(=O)CNC(=O)CN1C(=O)N(c2cccc(Cl)c2)C(N(O)C(=O)Nc2cccc(Cl)c2)C1(C)C (stereo not given)	10*	HuH7 TTR inh=-5;TTR up confirm=-1
Cc1ccc(CC(=O)NC(C)CCc2ccccc2)cc1 (stereo not given)	4
COc1cccc(S(=O)(=O)N(C)C[C@H]2OCc3cn(nn3)CCCC(=O)N([C@@H](C)CO)C[C@@H]2C)c1	0
CCCNC(=O)c1ccc(SC)cc1OC	2
CC1(C(=O)Nc2cnc3ccccc3c2)CCN1Cc1ccccc1OC(F)F (stereo not given)	-1
Cn1c(=O)n(CCC(=O)O)c2ccccc21	-1
CCOC(=O)CC(NC(=O)c1cccc2c1C(=O)N(Cc1cccnc1)C2)c1ccc(OC(C)C)cc1 (stereo not given)	3
O=C/C(=C\Nc1ccc(Br)cc1)c1nc2ccccc2o1	3
CC(C)(C)OC(=O)[C@H](Cc1ccccc1)NCC(=O)OCc1ccc(C(=O)NCc2ccccc2)cc1	-1
Nc1ccccc1SCC(=O)Nc1cccc2ccccc12	-1
CCOc1ccc(-c2csc(N3CCC(C(N)=O)CC3)n2)cc1	-2
COc1ccc2c(c1)N=CN1CCc3c([nH]c4ccccc34)C3=NCC[C@@]321	-1
CCC/C(=N\NC(=O)c1ccccc1C)c1ccccc1	10*	HuH7 TTR inh=4;TTR up confirm=-1
O=C(O)CC1(C(=O)O)CCCC1	-2
CC1(Oc2cccc(C#N)c2)CCN(Cc2csc3ccccc23)C1 (stereo not given)	1
O=C(CN(Cc1ccc(Br)cc1)S(=O)(=O)c1ccccc1)NCc1ccccn1	22*	HuH7 TTR inh=-22;TTR up confirm=1
CCN1CCN(C(CCc2ccccc2)C(=O)NC2CCCCC2)CC1 (stereo not given)	2

Assay outcomes from PubChem BioAssay.
